Where “and” joins values, the source holds several entries; their conditions need not be identical. Equal entries are not always repeated. Records with an inconclusive call do not appear. Values without a mark were called inactive. Calls of active or inactive are those of the source. Calls follow the shape of the dose curve; as a rule, active = well fitted activation curve with a large enough effect; inconclusive = small, poorly fitted or top-dose-only effect; inactive = no such curve, though single readings can be large or run the other way.
Potency is read from the fitted curve at half-maximal effect.

Cellular tumor antigen p53 (Homo sapiens), sequence (P04637 whole entry, looked up): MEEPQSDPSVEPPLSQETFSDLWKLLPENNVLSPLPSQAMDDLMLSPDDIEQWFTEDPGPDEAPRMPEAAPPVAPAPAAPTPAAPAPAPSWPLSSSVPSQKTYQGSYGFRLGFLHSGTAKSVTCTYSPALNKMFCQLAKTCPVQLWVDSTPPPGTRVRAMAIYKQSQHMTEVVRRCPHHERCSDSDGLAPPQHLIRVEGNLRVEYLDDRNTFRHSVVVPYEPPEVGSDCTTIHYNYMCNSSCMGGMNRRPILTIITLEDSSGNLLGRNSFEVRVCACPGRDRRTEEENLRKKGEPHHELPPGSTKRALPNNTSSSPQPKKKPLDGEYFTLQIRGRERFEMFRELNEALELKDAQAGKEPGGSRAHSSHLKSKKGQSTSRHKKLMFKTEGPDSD

This experiment addresses Cellular tumor antigen p53 (Homo sapiens) (UniProt P04637). Kind of experiment: Primary qHTS for small molecule compounds that upregulate eGFP-tagged delta133p53alpha (in N-terminal) cells. (AID 2060322). Also: nearly all actives have a fitted effect of over 75% in size.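 As to activation: series mostly up to about 56 µM; 0% = DMSO vehicle and 100% = reference activator.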 As to conditions: NCI-H358 eGFP-delta133p53alpha fluorescence, 24 h; activation: active compounds read high. The gist of the method: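 NCI-H358 cells pre-induced 24 h with 10 ng/ml doxycycline for eGFP-delta133p53alpha, plated dox-free and exposed 24 h at 37C to titrated compounds. Fixed, Hoechst-stained; gated GFP peak intensity by laser scanning cytometry, normalized to DMSO (0%) and 57.5 uM 5-azacytidine (100%).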
On the technique in general: qHTS replaces the single test concentration by a dilution series.
Consider `CCN(CC)C(=O)/C(C#N)=C/c1cc(O)c(O)c([N+](=O)[O-])c1`, for which the activation was -3.95%.

On to `CCCCOC(=O)CC(CC(=O)OCCCC)(OC(C)=O)C(=O)OCCCC`, for which the activation is -31.1%.

For the compound `CNCCc1ccccn1`, the activation was 5.02%.

In the case of `CCC(=O)NC[C@H](Cc1ccc(OCCc2nc(-c3ccccc3)oc2C)cc1)NC(C)=CC(=O)c1ccc(C(F)(F)F)cc1`, the activation was 17.2%.

Consider `CCC(CC)[C@H](NC(C)=O)[C@@H]1[C@H](O)[C@@H](C(=O)O)C[C@@H]1N=C(N)N`, for which the activation is 7.36%.

Regarding `CN(C)CCN(Cc1ccc(Cl)cc1)c1ccccn1`, the activation is 1.96%.

Regarding `O=C(O)c1cn(C2CC2)c2cc(Cl)c(F)cc2c1=O`, the activation was 11.9%.

For `CN(C)CCN1C(=O)c2ccccc2N(C)c2ccccc21`, the activation was 7.34%.

As to `O=C(O)COC(=O)Cc1ccccc1Nc1c(Cl)cccc1Cl`, the activation is 5.08%.

Consider `CCOC(=O)O[C@]1(C(=O)OCCl)CC[C@@H]2[C@H]3CCC4=CC(=O)C=C[C@]4(C)[C@@H]3[C@@H](O)C[C@@]21C`, for which the activation was -2.28%.

Turning to `O=C1CCc2ccccc2O1`, the activation is -6.7%.

As for `CC(C)(C)NC[C@H](O)COc1cccc2c1CCCC2=O`, the activation was 8.47%.

Regarding `c1ccc(CNCCNCc2ccccc2)cc1`, the activation is 2.51%.

On to `Cc1cc(C)cc(OCC2CNC(=O)O2)c1` (stereo not given), for which the activation was -11.9%.

Regarding `O=C(O)Cn1c(C(=O)Nc2nc(-c3ccccc3Cl)cs2)cc2ccccc21`, the activation is 5.08%.

On to `CCN(CC)CCN`, for which the activation is -0.837%.

For `CCOC(=O)N1CCC(n2c(=O)[nH]c3cc(Cl)ccc32)CC1`, the activation was -16.4%.

In the case of `Cc1cc(CC(=O)O)c(C)n1-c1ccc(Cl)cc1`, the activation is 5.86%.

Consider `NCCCC[C@H](N[C@@H](CCc1ccccc1)C(=O)O)C(=O)N1CCC[C@H]1C(=O)O`, for which the activation was -3.95%.

For the compound `CC(C)(Oc1ccc(Cl)cc1)C(=O)O`, the activation is -18.4%.

For `CC[C@H]1OC(=O)[C@H](C)[C@@H](O[C@H]2C[C@@](C)(OC)[C@@H](O)[C@H](C)O2)[C@H](C)[C@@H](O[C@@H]2O[C@@H](C)C[C@H](N(C)C)[C@@H]2O)[C@](C)(O)C[C@@H](C)C(=O)[C@H](C)[C@@H](O)[C@]1(C)O`, the activation is 29.3%.

As to `O=C(NCC(=O)N1CCCCC1)Nc1ccc2nnsc2c1`, the activation was -6.7%.

Take `Cc1[nH]c(C=C2C(=O)Nc3ccccc32)c(C)c1CCC(=O)O`: the Potency was 24.3 µM (active).

As to `O=C(NCCCN1CCOCC1)c1ccc(Cl)cc1`, the activation was -23.2%.

Regarding `COc1cc(C(=S)N2CCOCC2)ccc1O`, the activation was -10.7%.

In the case of `O=C(O)c1ccccc1Nc1cccc(C(F)(F)F)c1`, the activation was -19.8%.

With `CNC(=O)CN(CCN(CCN(CC(=O)[O-])CC(=O)NC)CC(=O)[O-])CC(=O)[O-].O.[Gd+3]`, the activation is 0.837%.

Take `NC(=O)c1nnn(Cc2cc(Cl)c(C(=O)c3ccc(Cl)cc3)c(Cl)c2)c1N`: the activation is -8.58%.

As for `CC1(C)SCCN(S(=O)(=O)c2ccc(OCC#CCO)cc2)[C@@H]1C(=O)NO`, the activation was 9.74%.

With `CC(C)(C)C(=O)OCOC(=O)C1N2C(=O)CC2S(=O)(=O)C1(C)C` (stereo not given), the activation is 3.95%.

Turning to `CCN(CC)CCOC(=O)C1(c2ccccc2)CCCC1`, the activation was 3.35%.

For `CC(C)(C)CC(=O)OCC(=O)[C@@]1(O)CC[C@H]2[C@@H]3CCC4=CC(=O)C=C[C@]4(C)[C@H]3[C@@H](O)C[C@@]21C`, the activation was -9.21%.

As for `CCCOc1ccc2c(c1)CC[C@@H]1[C@@H]2CC[C@]2(C)C(OC)CC[C@@H]12` (stereo not given in full), the activation was 0.565%.

`Cn1cc[nH]c1=S`: the activation was -1.69%.

Turning to `Cc1ccc2c(Cl)cc(Cl)c(O)c2n1`, the activation was 7.34%.

Turning to `COc1cc(C=O)ccc1O`, the activation is 5.02%.

For `CCN(C(=O)CO)[C@H]1CN(C(=Nc2cccc(OC(F)F)c2)NC#N)N=C1c1ccc(Cl)c(Cl)c1`, the activation is 19%.

With `O=C(Nc1ccccc1)Nc1ccc(-c2ccc(C(=O)[C@H]3CCC[C@H]3C(=O)O)cc2)cc1`, the activation was -3.35%.

Turning to `COc1cnc(NS(=O)(=O)c2ccc(N)cc2)nc1`, the activation was 2.51% and 10.3%.

For the compound `CO[C@@]1(NC(=O)CSC[C@@H](N)C(=O)O)C(=O)N2C(C(=O)O)=C(CSc3nnnn3C)CS[C@@H]21`, the activation was 13.4%.

(Values after PubChem BioAssay (NCATS).)
